Source: PubChem BioAssay
RecA splice inh = inhibitors of M. tuberculosis RecA intein splicing; P9WHJ3; cell-free RecA intein splicing, fluorescence; inhibition, % (test concentration not listed); 0.75% of 290,000 active; in the data active means inhibition above about 30%;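 further: 0% = vehicle wells and 100% = reference inhibitor control wells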
FadD28 binding = M. tuberculosis FadD28 bisubstrate binding inhibition | FadD28 bisubstrate probe binding, fluorescence polarization | inhibition, % at 12.5 µM | 0.22% of 360,000 active; in the data active means inhibition above about 8.5%, passing the limit was not always enough
Mtb hypoxia inh = Mtb hypoxia fluorescent reporter inhibition | AID 1159583 | fluorescence inhibition, % (concentration not given with the values) | M. tuberculosis hypoxia-regulated fluorescent reporter, fluorescence | 0.1% of 300,000 active; in the data active means fluorescence inhibition mostly above about 23%, no sharp cut-off; inactive means mostly below about 17%
UGM FP inh = inhibitors of M. tuberculosis UDP-galactopyranose mutase. AID 504406. inhibition, % at 10 µM. purified UGM, fluorescence polarization probe displacement. P9WIQ1. 0.06% of 320,000 active; in the data active means inhibition above about 10%, passing the limit was not always enough
Target sequence (P9WIQ1 whole entry, looked up): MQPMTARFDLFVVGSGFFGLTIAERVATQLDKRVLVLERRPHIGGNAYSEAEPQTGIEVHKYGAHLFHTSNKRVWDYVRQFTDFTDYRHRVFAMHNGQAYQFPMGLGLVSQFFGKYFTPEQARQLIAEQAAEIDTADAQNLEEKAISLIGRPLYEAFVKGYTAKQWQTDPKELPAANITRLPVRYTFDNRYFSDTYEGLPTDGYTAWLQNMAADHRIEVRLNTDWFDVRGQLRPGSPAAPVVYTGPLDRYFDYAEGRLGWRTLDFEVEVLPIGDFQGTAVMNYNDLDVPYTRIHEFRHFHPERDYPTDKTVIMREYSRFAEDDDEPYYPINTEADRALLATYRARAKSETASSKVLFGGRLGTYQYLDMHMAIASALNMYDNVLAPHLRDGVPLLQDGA
Rv3671c protease = Rv3671c (M. tuberculosis) protease inhibition; inhibition, % at 5.96 µM; 0.048% of 320,000 active; in the data active means inhibition above about 38%;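 further: extracellular domain of Rv3671c used as enzyme; 0% = enzyme with DMSO and 100% = no enzyme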
GFP chromo cs = counter-screen: blocks GFP chromophore formation | shares compounds with RecA splice inh | cell-free GFP chromophore formation, fluorescence | EC50, µM | 83% of 2,100 active; call rule not given here
An asterisk follows results filed as active; · = not tested or not shown. Most compounds without a hit are left out; they make up all but 0.92% or so of the library.

SMILES	RecA splice inh	FadD28 binding	Mtb hypoxia inh	UGM FP inh	Rv3671c protease	GFP chromo cs
COC(=O)c1cc2nc(-c3ccccc3)cc(C)n2n1	·	-4.2	·	0.3	2.0	·
CN(c1ccc(C(=O)NCCSCc2ccc(Cl)cc2)cc1)S(=O)(=O)c1ccccc1	6.7	2.8	0.9	0.3	-35.6	·
CCOC1OC(C(=O)NC2CC2)=CC(c2ccccc2)C1CCCO (stereo not given)	·	·	-1.7	·	·	·
CCc1cc(C(=O)c2ccc(C)cc2)c(NC(=O)CCl)s1	73.6*	-3.1	16.5	60.5*	-8.1	14.3*
CCOC(=O)c1nnc(-c2ccccc2)nc1Sc1c(Cl)cccc1Cl	54.2*	-1.6	·	-2.7	2.8	37.6*
O=C(NN=Cc1ccc[nH]1)c1ccc2c(c1)OCO2	·	·	7.2	·	·	·
COc1ccc(S(=O)(=O)Nc2ccc(N3CCOCC3)cc2)cc1	-4.4	-1.6	-0.6	-3.3	1.6	·
O=S(=O)(Nc1cc2nc3ccccc3nc2n1Cc1ccccc1)c1ccc(Cl)cc1	60.2*	-2.1	5.5	-2.0	-231.0	6.29*
CCCCCCCCCCOC(=O)Cn1c(COc2ccccc2OC)[n+](C)c2ccccc21	49.5*	-25.1	·	-0.8	4.5	12.5*
Cc1nc2ccccc2c2c1C(=O)N(C)C2=O	58.3*	1.1	-13.5	-1.8	7.2	18.4*
O=C(Nc1ccc2nc3n(c(=O)c2c1)CCCCC3)c1c(F)ccc([N+](=O)[O-])c1F	59.6*	-3.4	·	-1.7	-35.4	24.6*
CC1=NNC(=O)C1Cc1ccccc1 (stereo not given)	96.4*	-4.2	12.2	1.0	2.7	0.658*
O=S(=O)(c1ccc(Cl)c(Cl)c1)c1snnc1-c1ccccc1	80.4*	-3.2	20.8	·	·	1.35*
NC1=C(Br)C(=O)c2ccccc2C1=O	89.6*	0.5	16.0	-2.7	-44.5	5.38*
CC1=NN(Cc2ccccc2)C(=O)C1	89.1*	-5.3	18.2	-1.3	-202.9	7.59*
CC1CN(C(C)CO)C(=O)c2cc(NC(=O)Nc3ccc(C(F)(F)F)cc3)ccc2OC1CN(C)S(C)(=O)=O (stereo not given)	·	·	7.2	·	·	·
CC1(C)C=C2C(=NN(c3ccccc3)C(N)=C2C#N)CO1	90.4*	0.6	·	1.6	-37.6	1.49*
Cc1cccc(C(=O)NC2CCCCCCC2)c1	2.2	0.7	·	0.4	6.8	·
COc1ccc(C(=O)NN=Cc2ccccc2OC(=O)c2ccccc2)cc1	·	·	8.7	·	·	·
CC1CCN(c2ccc3c(c2)S(=O)(=O)c2cccc(C(=O)NCC4CCCO4)c2C3=O)CC1 (stereo not given)	·	·	15.7	·	·	·
CCC(C)[C@H](NC(=O)NC1CCN(Cc2ccccc2)CC1)C(=O)OC (stereo not given in full)	38.1*	0.3	1.9	1.1	11.8	>38
COc1ccc(C(C)=NOCC(=O)N=Nc2c(O)[nH]c3ccc(Br)cc23)cc1	·	·	4.8	·	·	·
CC(C)(Oc1ccc(Cl)cc1)C(=O)NC1=NN(c2ccccc2)C(=O)C1	12.1	3.3	-4.4	-0.1	-3.5	·
CC(C)(C)c1nnc(NS(=O)(=O)c2cc(Cl)ccc2Cl)s1	1.4	-1.8	-2.5	3.2	-3.6	·
CCOC(=O)c1c(C)sc2c1N(C(=O)CCl)c1cc(Cl)ccc1S2	54.8*	-4.5	·	-2.6	1.0	1.58*
SMILES	RecA splice inh	FadD28 binding	Mtb hypoxia inh	UGM FP inh	Rv3671c protease	GFP chromo cs
CCOC(=O)CN1C(=O)NC(CCc2ccccc2)C(C(=O)OC)C1C (stereo not given)	·	·	4.0	·	·	·
CCOC(=O)C1=C(C)NC(SCc2cc(=O)[nH][nH]2)=C(C#N)C1c1cccs1 (stereo not given)	69.9*	-0.3	11.0	1.0	6.0	20.4*
CC(CC(=O)Nc1ccc(Cl)cc1C(F)(F)F)=NNC(=O)c1cccs1	·	·	0.9	·	·	·
CC1OC(Nc2ccc(N=Nc3ccccc3)cc2)C(O)C(O)C1O (stereo not given)	4.7	-1.8	-5.7	1.6	-9.7	·
O=C(CCN1C(=O)/C(=C/c2cccs2)SC1=S)Nc1cccc(O)c1	36.2*	-1.1	3.0	-1.8	-15.5	>38
Cc1cccc(N2CC(C(=O)OCC(=O)Nc3sccc3C(N)=O)CC2=O)c1C (stereo not given)	·	-3.3	2.2	2.2	3.8	·
CCOC(=O)C1=C(c2ccccc2)NC(N)=NC1c1ccc(OCc2ccc(C(=O)OC)cc2)cc1 (stereo not given)	46.1*	-5.1	6.8	-0.9	-1.1	26.3*
C=C1CCN(C(Cc2ccccc2)C(=O)NCCC(C)C)S(=O)(=O)c2ccccc21 (stereo not given)	·	·	6.2	·	·	·
CCOc1cc(C(c2c(C)[nH][nH]c2=O)c2c(C)[nH][nH]c2=O)ccc1OS(=O)(=O)c1ccc(C)cc1	97.4*	-6.8	3.9	0.3	-7.5	0.493*
O=c1[nH]cnc2c1sc1nc(-c3ccccc3)c3c(c12)CCCC3	0.4	-3.6	-7.6	-0.3	0.6	·
CCc1ccc2c(c1)C(NC(C)=O)C(=O)N2CCN1CCOCC1 (stereo not given)	49.3*	1.8	·	1.2	18.7	>38
O=C(CCNc1cccc(F)c1)c1cccc([N+](=O)[O-])c1	31.9*	1.7	-9.9	-4.3	-3.9	>38
CCOc1cc(C(c2c(C)[nH][nH]c2=O)c2c(C)[nH][nH]c2=O)cc([N+](=O)[O-])c1O	97.4*	-0.6	1.1	-0.8	-5.0	0.452*
CCN1CCN(Cc2ccc(NC(=O)c3ccc(C)c(NC(=O)c4ccc5n[nH]nc5c4)c3)cc2C(F)(F)F)CC1	-2.2	-4.5	15.0	-2.5	7.2	·
CC(C)(C)OC(=O)NCCc1nnc(S(=O)(=O)Cc2ccc(Cl)cc2Cl)o1	85.2*	-1.5	·	0.6	-0.9	>38
CCCCn1c(=O)c(C(=O)Nc2ccccc2S(N)(=O)=O)c(O)c2ccccc21	-0.2	-1.3	2.7	3.5	-12.4	·
CCOC1OC(C(=O)N2CCCCCCC2)=CC(c2ccc3c(c2)OCO3)C1CCCO (stereo not given)	·	·	4.0	·	·	·
Cc1c(C(C)CCCO)oc(=O)c2c1Oc1c(C)c(C(C)CC(C)O)oc(=O)c1C2 (stereo not given)	·	·	4.8	·	·	·
Cc1cccc(OCC(=O)Nc2ccccc2N2CCCC2)c1C	-3.0	-1.1	12.0	0.1	5.8	·
Nc1nn2c(-c3ccccc3)cc(=O)[nH]c2c1N=Nc1ccc(O)cc1	52.2*	-2.2	8.6	-0.5	8.7	1.98*
COc1cccc(C=NNc2nc(Nc3ccc([N+](=O)[O-])cc3)nc(N3CCCC3)n2)c1O	·	·	-12.0	·	·	·
COc1ccc(N/N=C(\C#N)C(=N)SCc2ccccc2)cc1	55.2*	-2.3	·	·	·	24.1*
CCC(=O)Nc1nc(C)c(-c2csc(Nc3cccc(C(=O)O)c3)n2)s1	-7.8	3.6	-6.8	0.2	-6.4	·
CCOC1=NC(C(=O)O)c2ccccc2C(=C(C)Cl)N1 (stereo not given)	·	·	10.1	·	·	·
CCOc1cc(/C=C2\N=C(C)OC2=O)cc(Cl)c1OCC(=O)OC	·	-0.8	2.3	0.2	1.2	·
